# Test results taken from paper PMC7862700, “An all-to-all approach to the identification of sequence-specific readers for epigenetic DNA modifications on cytosine”.
# How the values were obtained:
# Experiment in all cases: DAPPL (digital affinity profiling via proximity ligation, sequencing); 10 mM Tris-HCl pH 7.5, 50 mM NaCl, 1 mM DTT, 4% glycerol, room temperature, 30 min; GST-TFs on glutathione beads, 16-mer random dsDNA library, 0.1% formaldehyde crosslink after washing; high values mean tight binding
# Conditions in all cases: protein: recombinant; tags: N-terminal GST; dsDNA, one strand shown
# FLI1 = target: T1, FLI1 (Homo sapiens, UniProt Q01543 1-452)
# T1 sequence: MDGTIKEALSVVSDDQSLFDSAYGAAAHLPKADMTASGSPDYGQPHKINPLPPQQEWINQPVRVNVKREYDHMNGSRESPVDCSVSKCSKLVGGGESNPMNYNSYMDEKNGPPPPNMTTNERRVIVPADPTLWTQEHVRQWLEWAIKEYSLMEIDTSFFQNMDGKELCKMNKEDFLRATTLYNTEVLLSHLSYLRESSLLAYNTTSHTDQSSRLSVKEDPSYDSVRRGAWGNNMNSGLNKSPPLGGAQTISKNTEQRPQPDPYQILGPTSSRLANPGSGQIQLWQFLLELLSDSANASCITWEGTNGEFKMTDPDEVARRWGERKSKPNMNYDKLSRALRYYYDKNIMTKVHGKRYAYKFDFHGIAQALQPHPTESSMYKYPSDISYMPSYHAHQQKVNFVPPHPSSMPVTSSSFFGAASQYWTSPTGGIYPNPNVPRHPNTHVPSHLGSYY
# In short: (§1)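 A tag-only sample was pooled with DNA-barcoded human transcription factors that had been expressed in yeast as GST fusions and captured on glutathione beads. The pools were incubated for 30 min at room temperature with 200 nmole of a random double-stranded 16-mer DNA library in Tris/NaCl/DTT/glycerol buffer, then washed, crosslinked with 0.1% formaldehyde, proximity-ligated (BsaI/T4 ligase, 1 h, 37 °C), PCR-amplified and sequenced on an Illumina NextSeq500. Binding signal is each hexamer's read frequency for a factor divided by its frequency for the tag-only sample.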
# ELK1 = target: T2, ELK1 (Homo sapiens, UniProt P19419 1-428)
# T2 sequence: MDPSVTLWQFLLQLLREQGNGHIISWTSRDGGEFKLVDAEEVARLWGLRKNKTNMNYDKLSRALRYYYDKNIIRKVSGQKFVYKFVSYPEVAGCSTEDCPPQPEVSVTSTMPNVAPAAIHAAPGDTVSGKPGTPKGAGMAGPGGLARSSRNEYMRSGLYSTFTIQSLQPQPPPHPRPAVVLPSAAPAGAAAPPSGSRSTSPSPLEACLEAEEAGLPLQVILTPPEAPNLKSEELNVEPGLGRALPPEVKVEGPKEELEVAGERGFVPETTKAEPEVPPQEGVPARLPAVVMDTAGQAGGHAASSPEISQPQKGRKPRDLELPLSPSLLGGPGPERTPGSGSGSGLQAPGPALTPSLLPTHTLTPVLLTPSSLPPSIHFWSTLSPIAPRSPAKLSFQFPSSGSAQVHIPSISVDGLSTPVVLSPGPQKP
# In short: as §1
# GABPA = target: T3, GABPA (Homo sapiens, UniProt Q06546 1-454)
# T3 sequence: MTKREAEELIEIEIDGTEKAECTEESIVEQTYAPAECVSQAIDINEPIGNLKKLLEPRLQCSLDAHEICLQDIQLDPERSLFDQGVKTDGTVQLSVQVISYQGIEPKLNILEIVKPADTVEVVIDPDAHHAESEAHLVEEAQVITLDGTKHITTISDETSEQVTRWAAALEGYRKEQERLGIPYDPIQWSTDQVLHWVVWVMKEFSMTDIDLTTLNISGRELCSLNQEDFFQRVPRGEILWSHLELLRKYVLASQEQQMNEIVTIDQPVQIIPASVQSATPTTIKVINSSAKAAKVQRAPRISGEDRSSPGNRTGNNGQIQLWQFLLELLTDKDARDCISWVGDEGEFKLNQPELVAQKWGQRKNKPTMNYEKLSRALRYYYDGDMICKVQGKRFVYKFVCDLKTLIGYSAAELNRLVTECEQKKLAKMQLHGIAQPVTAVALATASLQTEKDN
# In short: as §1
# ERG = target: T4, ERG (Homo sapiens, UniProt P11308 1-479)
# T4 sequence: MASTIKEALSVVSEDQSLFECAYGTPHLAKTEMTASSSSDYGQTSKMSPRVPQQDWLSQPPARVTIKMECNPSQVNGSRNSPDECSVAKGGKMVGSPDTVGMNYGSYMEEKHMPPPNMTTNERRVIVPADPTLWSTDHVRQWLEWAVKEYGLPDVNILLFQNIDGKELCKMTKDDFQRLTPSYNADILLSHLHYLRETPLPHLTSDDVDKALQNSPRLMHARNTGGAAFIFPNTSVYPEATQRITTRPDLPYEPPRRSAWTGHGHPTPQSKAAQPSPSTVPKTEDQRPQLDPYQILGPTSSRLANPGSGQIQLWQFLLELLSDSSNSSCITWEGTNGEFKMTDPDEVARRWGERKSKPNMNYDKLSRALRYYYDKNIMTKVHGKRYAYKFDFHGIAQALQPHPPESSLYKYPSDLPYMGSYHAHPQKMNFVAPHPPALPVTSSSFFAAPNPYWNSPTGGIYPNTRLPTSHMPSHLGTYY
# In short: as §1
# ELF1 = ELF1 (Homo sapiens, UniProt P32519 1-619)
# In short: as §1
# EHF = target: T5, EHF (Homo sapiens, UniProt Q9NZC4 1-300)
# T5 sequence: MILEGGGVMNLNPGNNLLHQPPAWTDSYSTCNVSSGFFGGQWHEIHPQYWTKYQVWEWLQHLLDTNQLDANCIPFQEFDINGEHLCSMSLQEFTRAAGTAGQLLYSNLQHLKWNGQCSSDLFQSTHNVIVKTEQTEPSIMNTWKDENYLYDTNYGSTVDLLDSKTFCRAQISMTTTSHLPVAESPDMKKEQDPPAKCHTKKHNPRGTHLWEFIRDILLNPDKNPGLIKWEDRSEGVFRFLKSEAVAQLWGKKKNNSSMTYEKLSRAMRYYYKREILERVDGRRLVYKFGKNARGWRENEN
# In short: as §1
# SPI1 = SPI1 (Homo sapiens, UniProt P17947 1-270)
# In short: as §1
# SPIB = SPIB (Homo sapiens, UniProt Q01892 1-262)
# In short: as §1
# ELK3 = target: T6, ELK3 (Homo sapiens, UniProt P41970 1-407)
# T6 sequence: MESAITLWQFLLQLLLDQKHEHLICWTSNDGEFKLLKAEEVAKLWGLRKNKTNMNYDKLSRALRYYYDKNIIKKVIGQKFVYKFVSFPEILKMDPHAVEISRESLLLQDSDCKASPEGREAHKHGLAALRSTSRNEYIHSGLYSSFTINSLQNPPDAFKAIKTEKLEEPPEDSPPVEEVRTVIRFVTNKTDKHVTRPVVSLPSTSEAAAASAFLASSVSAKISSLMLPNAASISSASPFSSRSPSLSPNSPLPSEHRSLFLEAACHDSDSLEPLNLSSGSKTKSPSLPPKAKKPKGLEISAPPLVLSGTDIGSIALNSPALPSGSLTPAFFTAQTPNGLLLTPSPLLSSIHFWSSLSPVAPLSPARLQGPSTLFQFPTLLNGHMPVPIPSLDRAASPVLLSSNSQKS
# In short: as §1
# SPIB, sequence (Q01892 whole entry): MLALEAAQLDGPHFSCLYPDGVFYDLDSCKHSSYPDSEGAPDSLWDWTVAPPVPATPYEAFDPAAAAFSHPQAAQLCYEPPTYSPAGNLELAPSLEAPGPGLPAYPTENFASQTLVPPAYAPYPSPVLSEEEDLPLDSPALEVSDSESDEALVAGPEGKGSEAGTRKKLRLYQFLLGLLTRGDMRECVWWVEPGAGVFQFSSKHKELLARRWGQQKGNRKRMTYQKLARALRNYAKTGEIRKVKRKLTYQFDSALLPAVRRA
# ELF1, sequence (P32519 whole entry): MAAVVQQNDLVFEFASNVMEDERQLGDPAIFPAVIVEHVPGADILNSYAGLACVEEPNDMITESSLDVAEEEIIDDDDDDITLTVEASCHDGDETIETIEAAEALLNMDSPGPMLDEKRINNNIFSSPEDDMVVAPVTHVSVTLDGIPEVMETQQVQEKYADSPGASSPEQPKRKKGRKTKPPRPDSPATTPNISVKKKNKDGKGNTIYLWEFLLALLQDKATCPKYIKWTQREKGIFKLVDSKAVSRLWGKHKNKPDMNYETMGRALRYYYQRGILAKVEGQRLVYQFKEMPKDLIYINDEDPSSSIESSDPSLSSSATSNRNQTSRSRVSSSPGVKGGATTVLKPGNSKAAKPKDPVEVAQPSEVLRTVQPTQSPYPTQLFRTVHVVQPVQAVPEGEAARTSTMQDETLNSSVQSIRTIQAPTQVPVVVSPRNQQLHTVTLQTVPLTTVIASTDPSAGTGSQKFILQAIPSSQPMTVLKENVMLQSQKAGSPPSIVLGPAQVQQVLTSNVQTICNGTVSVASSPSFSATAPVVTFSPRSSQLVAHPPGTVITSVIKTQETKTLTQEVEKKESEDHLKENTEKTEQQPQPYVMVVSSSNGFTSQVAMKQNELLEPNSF
sequence,measurement,setting,value
GACTCT,binding signal,FLI1,"1.3 fold enrichment (6-mer frequency, TF over GST control)"
same,binding signal,ELK1,"1.28 fold enrichment (6-mer frequency, TF over GST control)"
same,binding signal,GABPA,"1.37 fold enrichment (6-mer frequency, TF over GST control)"
same,binding signal,ERG,"1.34 fold enrichment (6-mer frequency, TF over GST control)"
same,binding signal,ELF1,"1.37 fold enrichment (6-mer frequency, TF over GST control)"
same,binding signal,EHF,"1.27 fold enrichment (6-mer frequency, TF over GST control)"
same,binding signal,SPI1,"1.2 fold enrichment (6-mer frequency, TF over GST control)"
same,binding signal,SPIB,"1.37 fold enrichment (6-mer frequency, TF over GST control)"
same,binding signal,ELK3,"1.2 fold enrichment (6-mer frequency, TF over GST control)"
